Assay results reported in PubChem BioAssay.
Values without a mark were called inactive. Active and inactive are the calls of the source.

Test: PSAC antagonists in infected red cells, primary screen, cell-based, P. falciparum Indochina, OD700, 1 h (AID 1154)
Settings: P. falciparum Indochina infected RBC osmotic lysis, higher = more signal, called active from +8 up or from −8 down

Row | SMILES | z-score
1 | COc1ccc([Si](C)(C)[C@H]2[C@H](CCO)O[C@@]3(C(=O)N(Cc4cccc(N5C(=O)COc6ccccc65)c4)c4ccccc43)[C@@H]2C)cc1 | 2.15
2 | CC(C)(C)OC(=O)CC[C@@]1(C(=O)NCc2ccccc2)N=C(c2ccc(OCCCO)cc2)O[C@@H]1c1ccccc1N=[N+]=[N-] | 33.2 (active)
3 | CN(C)CCCNC(=O)[C@@]1(c2ccc([N+](=O)[O-])cc2)CC(=O)N(CC23CC4CC(CC(C4)C2)C3)[C@@H]1c1ccc(CO)cc1I | 11.4 (active)
4 | C=C[C@@H](OC)[C@H](OC(=O)Nc1ccc(SC)cc1)c1ccc(O)c(F)c1 | 24.7 (active)
5 | CCC(CC)C(O)C1C=CC2C(=O)N(c3ccccc3)C(=O)C2N1Nc1ccc(C(C)C)cc1 (stereo not given) | 1.46
6 | COC(=O)[C@@]1(Cc2ccc(F)cc2)[C@H]2c3cc(C(=O)N(C)C)n(CCc4ccc(O)c(OC)c4)c3C[C@H]2CN1C(=O)c1ccccc1 | -0.951
7 | CC(C)[Si](C#CCCCC#N)(O[C@H](c1ccccc1)c1cn([C@H](CO)Cc2ccccc2)nn1)C(C)C | 1.31
8 | Cc1cc(C)c(C(O)C2C=CC3C(=O)NC(=O)C3N2Nc2ccc(Cl)cc2Cl)c(C)c1 (stereo not given) | 3.38
9 | CCOc1cc(C(O)C2C=CC3C(=O)N(C)C(=O)C3N2Nc2ccccc2)ccc1O (stereo not given) | 0.453
10 | O=C1O[C@H](c2ccccc2)[C@H](c2ccccc2)N2[C@H]1[C@@H](C(=O)Nc1nc3ccccc3s1)[C@]1(C(=O)Nc3ccc(C#CCCO)cc31)[C@H]2c1ccc(O)cc1 | 0.402
